Unmarked numbers belong to inactive results. Records with an inconclusive call do not appear. Where a call stands in place of a potency, no number is given. Activity calls are given as the source filed them. Unless noted, calls come from the whole dose curve; as a rule, active = well fitted curve in the direction sought with a large enough effect; inconclusive = small, poorly fitted or top-dose-only effect, or another doubt; inactive = no such curve, though single readings can be large; an effect the other way counts as inactive or inconclusive.
What was measured:
[1] = target: Lysosomal acid glucosylceramidase (Homo sapiens) (UniProt P04062); test: Glucocerebrosidase-p2 (AID 348; in the data active = potency below about 10 µM; note: potency is the fitted concentration of half-maximal effect); conditions: purified GBA, blue fluorogenic substrate, 40 min
Summary of the method: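 Normal human glucocerebrosidase (0.2 nM) with blue fluorogenic substrate (80 uM final) in citrate/phosphate pH 5.9 with 10mM sodium taurocholate, 0.01% tween-20; 40 min RT, NaOH/glycine stop; fluorescence Ex 365/Em 440; AC50 from a titration from 0.6 nM upwards.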

[2] = NFAT Signaling Pathway (AID 444; active = well fitted curve in either direction with a large enough effect, not every such curve was filed as active;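 note: carbachol stimulus at about its EC50 of 1 µM final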); conditions: Jurkat NFAT-bla M1, carbachol, beta-lactamase ratio, 5 h; at 7.69 µM (top of the series) unless noted
Summary of the method: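 Read-out: CCF4 FRET ratio (460 nm/530 nm) after 1 h RT dye loading, used for %activity and AC50 from titration series. Cells: Jurkat NFAT-β-lactamase/M1 line, treated with compound plus 1 uM carbachol for 5 h, 37 °C.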

[3] = Stat Signaling Pathway (AID 446; active = well fitted curve in either direction with a large enough effect, not every such curve was filed as active;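 note: ME-180 cervical cancer cells given 40 pM IL-6 alongside compound; SIE-controlled beta-lactamase reporter measured as 460/530 nm FRET emission ratio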); conditions: ME-180 (cervical carcinoma) SIE beta-lactamase reporter, IL-6 stimulated, 5 h; at 7.69 µM (top of the series) unless noted
Summary of the method: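 Emission at 460 and 530 nm (excitation 405 nm) reports SIE-controlled beta-lactamase in ME-180 cells. Cells received compound with 40 pM IL-6 for 5 hrs at 37 C; data scaled between 300 pM IL-6 and 125 nM JAK-inhibitor controls.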

[4] = target: Glucocorticoid receptor (Homo sapiens) (UniProt P04150); test: GR-GFP Redistribution (AID 450;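 active = compounds whose dose series gives a full or clear partial fitted curve of increased nuclear translocation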; note: potency is the fitted concentration of half-maximal effect); conditions: U2OS GR-GFP nuclear translocation, laser cytometry, 2 h
[5] = target: Glucocorticoid receptor (Homo sapiens) (UniProt P04150); test: GR-EFC Redistribution (AID 451; calls by dose curve; note: potency is the fitted concentration of half-maximal effect); conditions: CHO-K1 GR-EFC translocation, beta-gal luminescence, 2 h
Summary of the method: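 Translocation of GR-ED fusion to nuclear EA restores b-gal, read by luminescence after 1 h room-temperature detection. Engineered CHO-K1 biosensor cells, 1,000/well, exposed 2 h at 37 C to titrations up to 46 uM final.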

[6] = target: 3',5'-cyclic-AMP phosphodiesterase 4B (Homo sapiens) (UniProt Q07343); test: qHTS Assay for Inhibitors of PDE-IV (AID 607; active = well fitted activation curve with a large enough effect in the main read-out, with a control signal flat, not every such curve was filed as active); conditions: HEK293 ACTOne CNG channel cells, membrane potential fluorescence; series mostly up to 22.9 µM
Summary of the method: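 The readout is membrane depolarisation from a cAMP-sensing CNG channel, detected with a potential dye at ex 535/em 590. Cells were HEK293-derived (endogenous PDE-IV) at 1000 cells/well, titrated up to 22.9 uM final.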

[7] = target: Mitogen-activated protein kinase 10 (Mus musculus) (UniProt Q61831); test: JNK3 AlphaScreen Assay (AID 530; active = well fitted curve in either direction with a large enough effect, not every such curve was filed as active;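 note: kinase came from lysate of stimulated human HepG2 cells; signal reports phosphorylation of biotinylated GST-cJun 1-79 at Ser73 with 10 µM ATP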); conditions: JNK3 lysate, c-Jun phosphorylation; series mostly up to 11.4 µM
Summary of the method: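 qHTS titrations with 15 min compound pre-incubation before adding ATP (10 uM final). Read-out: AlphaScreen of Ser73-phosphorylated biotin-GST-cJun using HepG2 lysate JNK3 activated by IL-1β and TNFα.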

[8] = target: ATP-dependent 6-phosphofructokinase (Trypanosoma brucei brucei) (UniProt O15648); test: qHTS Assay to Find Inhibitors of T. brucei phosphofructokinase: hit validation (AID 492961);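 note: luminescence reports ADP formed as PFK phosphorylates fructose-6-phosphate with ATP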; conditions: T. brucei PFK, ADP-Glo luminescence; series mostly up to 51.4 µM
Summary of the method: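 ADP-Glo luminescence read-out of ADP formed by 1.25 nM PFK from 0.1 mM ATP and 0.5 mM F6P (TEA pH 8.0, 45 min, RT). Compounds titrated; activity normalized to no-enzyme and full-enzyme controls.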

[9] = target: Luciferin 4-monooxygenase (Photinus pyralis) (UniProt P08659); test: Biochemical firefly luciferase enzyme assay for NPC (AID 624030);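 note: purified P. pyralis luciferase at 10 nM with luciferin and ATP substrate; nearly all actives have a fitted effect of over 70% in size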; conditions: purified P. pyralis luciferase, luminescence, 5 min; series mostly up to 58.6 µM
Summary of the method: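 Direct inhibition of firefly luciferase enzyme (10 nM final, 50 mM Tris Acetate) assessed by luminescence within 5 minutes. Percent activity scaled between DMSO and PTC124 positive control, with concentration-effect curves classified by fit quality and response.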

[10] = S16 Schwann cell viability assay (CellTiter-Glo assay) (AID 624031); conditions: S16 rat Schwann cells viability, 24 h; series mostly up to 57.5 µM; note: potency is the fitted concentration of half-maximal effect; nearly all actives have a fitted effect of over 70% in size
Summary of the method: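 Counter-screen for cytotoxicity: parental S16 rat Schwann cells lacking the PMP22 reporters, treated 24 h with compound, viability from cellular ATP by CellTiter-Glo luminescence, normalized to DMSO (0%) and no-cell wells.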

[11] = S16 Schwann cell PMP22 intronic element firefly luciferase assay (AID 624032); conditions: S16 rat Schwann cells, PMP22 element FLuc, 24 h; series mostly up to 57.5 µM; note: nearly all actives have a fitted effect of over 30% in size
Summary of the method: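 Luciferase reporter of PMP22 intronic-element expression in stably transfected S16 rat Schwann cells, read by ONE-Glo luminescence after 24 h compound exposure at 37 C. Activity scaled between DMSO (0%) and positive-control PTC124; concentration-effect curves quality-classified.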

[12] = S16 Schwann cell PMP22 intronic element beta-lactamase assay (AID 624044; calls by dose curve; note: nearly all actives have a fitted effect of over 15% in size); conditions: S16 rat Schwann cells, PMP22 element beta-lactamase FRET, 24 h; series mostly up to 38.3 µM
Summary of the method: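 Beta-lactamase reporter under a PMP22 intronic regulatory element in stable S16 rat Schwann cells; 24 h compound exposure. 460 nm blue signal normalized between DMSO (0%) and potassium clavulanate, with 535 nm FRET tracking viability; curves classed by r2 and response.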

[13] = qHTS profiling for inhibitors of Plasmodium falciparum proliferation (AID 504749); note: nearly all actives have a fitted effect of over 60% in size; note: potency is the fitted concentration of half-maximal effect; conditions: P. falciparum in erythrocytes, SYBR Green DNA, 72 h, at 28.7 µM (top of the series)
Summary of the method: (§1)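 SYBR Green fluorescence of parasite DNA, read after lysis and overnight dark incubation, measured growth over 72 h in erythrocyte culture at 0.3% parasitemia and 2.5% hematocrit. Data normalised to DMSO and 0.29 uM artemisinin, with plate-drift correction.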

7G8 = test: as above; conditions: P. falciparum in erythrocytes, SYBR Green DNA, 72 h; series mostly up to 28.7 µM
Summary of the method: as §1

ATS189 = test: as above; conditions: P. falciparum in erythrocytes, SYBR Green DNA, 72 h; series mostly up to 28.7 µM
Summary of the method: as §1

CP185 = test: as above; conditions: P. falciparum in erythrocytes, SYBR Green DNA, 72 h; series mostly up to 28.7 µM
Summary of the method: as §1

CP192 = test: as above; conditions: P. falciparum in erythrocytes, SYBR Green DNA, 72 h; series mostly up to 28.7 µM
Summary of the method: as §1

CP201 = test: as above; conditions: P. falciparum in erythrocytes, SYBR Green DNA, 72 h; series mostly up to 28.7 µM
Summary of the method: as §1

CP238 = test: as above; conditions: P. falciparum in erythrocytes, SYBR Green DNA, 72 h; series mostly up to 28.7 µM
Summary of the method: as §1

CP247 = test: as above; conditions: P. falciparum in erythrocytes, SYBR Green DNA, 72 h; series mostly up to 28.7 µM
Summary of the method: as §1

CP252 = test: as above; conditions: P. falciparum in erythrocytes, SYBR Green DNA, 72 h; series mostly up to 28.7 µM
Summary of the method: as §1

CP262 = test: as above; conditions: P. falciparum in erythrocytes, SYBR Green DNA, 72 h; series mostly up to 28.7 µM
Summary of the method: as §1

CP265 = test: as above; conditions: P. falciparum in erythrocytes, SYBR Green DNA, 72 h; series mostly up to 28.7 µM
Summary of the method: as §1

CP266 = test: as above; conditions: P. falciparum in erythrocytes, SYBR Green DNA, 72 h; series mostly up to 28.7 µM
Summary of the method: as §1

CP315 = test: as above; conditions: P. falciparum in erythrocytes, SYBR Green DNA, 72 h; series mostly up to 28.7 µM
Summary of the method: as §1

CP325 = test: as above; conditions: P. falciparum in erythrocytes, SYBR Green DNA, 72 h; series mostly up to 28.7 µM
Summary of the method: as §1

CP329 = test: as above; conditions: P. falciparum in erythrocytes, SYBR Green DNA, 72 h; series mostly up to 28.7 µM
Summary of the method: as §1

DFO2036 = test: as above; conditions: P. falciparum in erythrocytes, SYBR Green DNA, 72 h; series mostly up to 28.7 µM
Summary of the method: as §1

DIV14 = test: as above; conditions: P. falciparum in erythrocytes, SYBR Green DNA, 72 h; series mostly up to 28.7 µM
Summary of the method: as §1

DIV17 = test: as above; conditions: P. falciparum in erythrocytes, SYBR Green DNA, 72 h; series mostly up to 28.7 µM
Summary of the method: as §1

GB4 = test: as above; conditions: P. falciparum in erythrocytes, SYBR Green DNA, 72 h; series mostly up to 28.7 µM
Summary of the method: as §1

HB3 = test: as above; conditions: P. falciparum in erythrocytes, SYBR Green DNA, 72 h; series mostly up to 28.7 µM
Summary of the method: as §1

ICS = test: as above; conditions: P. falciparum in erythrocytes, SYBR Green DNA, 72 h; series mostly up to 28.7 µM
Summary of the method: as §1

N140 = test: as above; conditions: P. falciparum in erythrocytes, SYBR Green DNA, 72 h; series mostly up to 28.7 µM
Summary of the method: as §1

P93_24 = test: as above; conditions: P. falciparum in erythrocytes, SYBR Green DNA, 72 h; series mostly up to 28.7 µM
Summary of the method: as §1

PAD = test: as above; conditions: P. falciparum in erythrocytes, SYBR Green DNA, 72 h; series mostly up to 28.7 µM
Summary of the method: as §1

PC15 = test: as above; conditions: P. falciparum in erythrocytes, SYBR Green DNA, 72 h; series mostly up to 28.7 µM
Summary of the method: as §1

SC27B = test: as above; conditions: P. falciparum in erythrocytes, SYBR Green DNA, 72 h; series mostly up to 28.7 µM
Summary of the method: as §1

W2 = test: as above; conditions: P. falciparum in erythrocytes, SYBR Green DNA, 72 h; series mostly up to 28.7 µM
Summary of the method: as §1

Chain of Glucocorticoid receptor (Homo sapiens) (P04150 whole entry, looked up, the tested form may be a part): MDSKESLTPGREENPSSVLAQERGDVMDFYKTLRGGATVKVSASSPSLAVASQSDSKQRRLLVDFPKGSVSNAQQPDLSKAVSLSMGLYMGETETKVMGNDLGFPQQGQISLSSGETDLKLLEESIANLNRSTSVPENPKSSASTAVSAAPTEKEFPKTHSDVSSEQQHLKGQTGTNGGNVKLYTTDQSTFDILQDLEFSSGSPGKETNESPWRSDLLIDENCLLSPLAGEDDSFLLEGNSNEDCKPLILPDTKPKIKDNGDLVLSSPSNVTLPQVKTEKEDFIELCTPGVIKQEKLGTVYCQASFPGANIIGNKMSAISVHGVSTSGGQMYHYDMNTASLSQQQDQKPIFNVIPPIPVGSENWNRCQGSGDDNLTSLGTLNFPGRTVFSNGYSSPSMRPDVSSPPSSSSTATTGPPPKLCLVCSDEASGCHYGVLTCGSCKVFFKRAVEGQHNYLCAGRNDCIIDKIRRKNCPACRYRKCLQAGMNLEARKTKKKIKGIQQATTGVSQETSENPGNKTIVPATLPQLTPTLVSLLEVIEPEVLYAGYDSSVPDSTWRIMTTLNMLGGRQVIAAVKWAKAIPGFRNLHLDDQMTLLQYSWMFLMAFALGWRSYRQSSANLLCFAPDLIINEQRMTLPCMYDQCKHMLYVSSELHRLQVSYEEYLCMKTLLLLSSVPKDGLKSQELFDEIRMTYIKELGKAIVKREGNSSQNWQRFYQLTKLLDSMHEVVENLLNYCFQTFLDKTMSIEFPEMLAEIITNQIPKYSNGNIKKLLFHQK
Chain of 3',5'-cyclic-AMP phosphodiesterase 4B (Homo sapiens) (Q07343 whole entry, looked up): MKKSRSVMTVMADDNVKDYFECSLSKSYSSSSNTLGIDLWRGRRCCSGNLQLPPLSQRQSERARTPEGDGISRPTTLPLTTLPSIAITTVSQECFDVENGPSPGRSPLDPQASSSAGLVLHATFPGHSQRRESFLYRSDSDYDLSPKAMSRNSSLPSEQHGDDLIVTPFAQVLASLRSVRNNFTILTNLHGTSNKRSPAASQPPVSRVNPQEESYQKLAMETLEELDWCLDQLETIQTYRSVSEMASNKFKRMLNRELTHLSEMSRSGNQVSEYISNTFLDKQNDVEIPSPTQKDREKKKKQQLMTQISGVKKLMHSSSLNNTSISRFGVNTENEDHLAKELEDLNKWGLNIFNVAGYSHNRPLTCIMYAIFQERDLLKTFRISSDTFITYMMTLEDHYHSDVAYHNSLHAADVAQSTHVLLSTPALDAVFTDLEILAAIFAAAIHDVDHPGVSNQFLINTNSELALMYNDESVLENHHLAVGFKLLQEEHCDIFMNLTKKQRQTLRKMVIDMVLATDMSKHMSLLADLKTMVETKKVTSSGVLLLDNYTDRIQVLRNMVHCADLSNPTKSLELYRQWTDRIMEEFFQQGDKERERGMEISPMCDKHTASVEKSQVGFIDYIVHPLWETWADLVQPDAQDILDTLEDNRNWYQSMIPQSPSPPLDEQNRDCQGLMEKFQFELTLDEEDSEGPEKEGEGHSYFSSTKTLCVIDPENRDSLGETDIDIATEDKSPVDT
Chain of Lysosomal acid glucosylceramidase (Homo sapiens) (P04062 whole entry, looked up): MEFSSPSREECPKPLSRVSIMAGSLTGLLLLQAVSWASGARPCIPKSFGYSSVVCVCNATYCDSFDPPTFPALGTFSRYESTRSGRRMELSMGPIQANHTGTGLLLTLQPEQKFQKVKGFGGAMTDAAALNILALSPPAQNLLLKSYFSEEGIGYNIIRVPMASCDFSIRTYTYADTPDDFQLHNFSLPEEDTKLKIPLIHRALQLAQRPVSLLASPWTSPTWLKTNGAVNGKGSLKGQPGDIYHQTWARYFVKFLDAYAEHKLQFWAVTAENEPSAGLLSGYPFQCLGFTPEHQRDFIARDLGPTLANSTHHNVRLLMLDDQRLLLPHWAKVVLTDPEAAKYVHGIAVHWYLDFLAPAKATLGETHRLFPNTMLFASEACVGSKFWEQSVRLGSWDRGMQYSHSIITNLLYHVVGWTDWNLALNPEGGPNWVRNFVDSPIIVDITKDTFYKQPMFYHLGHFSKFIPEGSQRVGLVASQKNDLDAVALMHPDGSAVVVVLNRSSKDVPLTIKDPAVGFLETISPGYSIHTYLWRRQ
Chain of Luciferin 4-monooxygenase (Photinus pyralis) (P08659 whole entry, looked up): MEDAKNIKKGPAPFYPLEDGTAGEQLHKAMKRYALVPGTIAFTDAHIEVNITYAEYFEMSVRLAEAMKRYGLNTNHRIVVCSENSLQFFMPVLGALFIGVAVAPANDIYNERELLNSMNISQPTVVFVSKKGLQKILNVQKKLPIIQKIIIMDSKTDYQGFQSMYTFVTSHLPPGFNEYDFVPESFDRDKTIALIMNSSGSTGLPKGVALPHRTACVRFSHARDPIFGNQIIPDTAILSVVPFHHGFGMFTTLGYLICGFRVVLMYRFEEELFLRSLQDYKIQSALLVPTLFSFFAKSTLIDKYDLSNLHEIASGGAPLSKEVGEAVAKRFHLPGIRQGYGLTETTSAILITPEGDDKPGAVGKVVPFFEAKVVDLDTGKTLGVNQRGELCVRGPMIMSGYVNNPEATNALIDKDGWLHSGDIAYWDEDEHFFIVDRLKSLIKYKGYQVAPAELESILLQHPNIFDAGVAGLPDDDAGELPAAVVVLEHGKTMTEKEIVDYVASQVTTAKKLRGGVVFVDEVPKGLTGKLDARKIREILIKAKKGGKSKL
Chain of ATP-dependent 6-phosphofructokinase (Trypanosoma brucei brucei) (O15648 whole entry, looked up): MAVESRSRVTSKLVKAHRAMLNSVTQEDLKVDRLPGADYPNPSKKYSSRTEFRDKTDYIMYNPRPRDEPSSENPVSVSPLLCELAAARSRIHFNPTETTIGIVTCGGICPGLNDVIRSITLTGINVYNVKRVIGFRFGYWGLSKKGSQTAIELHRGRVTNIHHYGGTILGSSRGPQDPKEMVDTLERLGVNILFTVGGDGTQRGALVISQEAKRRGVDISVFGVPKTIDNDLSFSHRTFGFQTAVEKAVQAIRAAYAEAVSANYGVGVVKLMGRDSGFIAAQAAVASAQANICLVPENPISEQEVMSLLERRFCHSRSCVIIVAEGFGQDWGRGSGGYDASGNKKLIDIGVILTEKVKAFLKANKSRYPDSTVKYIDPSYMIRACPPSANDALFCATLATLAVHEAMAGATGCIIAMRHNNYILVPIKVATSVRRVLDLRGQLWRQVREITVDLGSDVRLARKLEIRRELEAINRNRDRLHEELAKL

SMILES: O=c1c(-c2ccc(F)cc2)nc2cnc(Oc3ccccc3)nc2n1C[C@H]1CCCO1
- Potency [1]: > 11.4 µM
- activity change, negative = inhibition [2]: -2.24%
- activity, negative = inhibition [3]: -12.2%
- Potency [4]: > 9.22 µM
- Potency [5]: > 46 µM
- Potency [6]: inactive

SMILES: CCc1ccc2c(c1)N(C[C@H](C)CN(C)C)c1ccccc1S2
- Potency [1]: > 11.4 µM
- activity, negative = inhibition [3]: 3.53%
- Potency [4]: > 46 µM
- Potency [5]: > 9.22 µM
- Potency [7]: inactive
- Potency [6]: inactive
- outcome [8]: inactive
- outcome [9]: inactive
- Potency [10]: 28.7 µM (active)
- Potency [11]: inactive
- outcome [12]: inactive
- activity, negative = inhibition ([13]; parasite line A): -23.4%
- activity, negative = inhibition ([13]; parasite line B): -17.5%
- Potency (7G8): 10 µM (active)
- Potency (ATS189): inactive
- Potency (CP185): inactive
- Potency (CP192): inactive
- Potency (CP201): inactive
- Potency (CP238): inactive
- Potency (CP247): inactive
- Potency (CP252): inactive
- Potency (CP262): inactive
- Potency (CP265): inactive
- Potency (CP266): inactive
- Potency (CP315): inactive
- Potency (CP325): inactive
- Potency (CP329): inactive
- Potency (DFO2036): inactive
- Potency (DIV14): 8.49 µM (active)
- Potency (DIV17): 6.01 µM (active)
- Potency (GB4): 7.57 µM (active)
- Potency (HB3): inactive
- Potency (ICS): 7.94 µM (active)
- Potency (N140): inactive
- Potency (P93_24): 7.94 µM (active)
- Potency (PAD): inactive
- Potency (PC15): inactive
- Potency (SC27B): inactive
- Potency (W2): 7.57 µM (active)

— PubChem BioAssay (NCATS)
